Consider 33 compounds from PubChem BioAssay (Tox21).

“And” between values parts separate entries of the source, which are not always exact repeats. Equal entries are not always repeated. Results filed as inconclusive are left out. Where a structure was tested more than once in an assay, its records may differ in their call. The source made the active and inactive calls. Unless noted, the call rests on the fitted dose curve; in most records, active means well fitted curve in the direction sought with a large enough effect in the repeat runs; inconclusive means weak or mixed curves; inactive means no such curve, though single readings can be large; an effect the other way counts as inactive or inconclusive.

The nature of experiment [1]: qHTS assay to identify small molecule antagonists of the androgen receptor (AR) signaling pathway using the MDA cell line in the presence of 0.5 nM R1881 - cell viability counter screen (AID 1259242). Further: nearly all actives have a fitted effect of over 45% in size. The method in brief:
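R1881 at 0.5 nM final stimulated MDA-kb2 cells during 16 hr compound treatment at 37C. Cytotoxicity read: CellTiter-Fluor fluorescence after 30 min.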
(In general: In qHTS, concentration-response curves come from the screen itself.)

Experiment [2] deals with Estrogen receptor (Homo sapiens) (UniProt P03372). Briefly: qHTS assay to identify small molecule antagonists of the estrogen receptor alpha (ER-alpha) signaling pathway using the BG1 cell line in the presence of 0.1 nM 17-beta-estradiol (AID 1259244). Further: nearly all actives have a fitted effect of over 50% in size. Put shortly: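 VM7Luc4E2; 4xERE-luciferase; 0.1 nM E2 final; 22 h co-incubation, 37C; ONE-Glo luminescence after 30 min at room temperature.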
Sequence of Estrogen receptor (Homo sapiens) (P03372 whole entry, looked up): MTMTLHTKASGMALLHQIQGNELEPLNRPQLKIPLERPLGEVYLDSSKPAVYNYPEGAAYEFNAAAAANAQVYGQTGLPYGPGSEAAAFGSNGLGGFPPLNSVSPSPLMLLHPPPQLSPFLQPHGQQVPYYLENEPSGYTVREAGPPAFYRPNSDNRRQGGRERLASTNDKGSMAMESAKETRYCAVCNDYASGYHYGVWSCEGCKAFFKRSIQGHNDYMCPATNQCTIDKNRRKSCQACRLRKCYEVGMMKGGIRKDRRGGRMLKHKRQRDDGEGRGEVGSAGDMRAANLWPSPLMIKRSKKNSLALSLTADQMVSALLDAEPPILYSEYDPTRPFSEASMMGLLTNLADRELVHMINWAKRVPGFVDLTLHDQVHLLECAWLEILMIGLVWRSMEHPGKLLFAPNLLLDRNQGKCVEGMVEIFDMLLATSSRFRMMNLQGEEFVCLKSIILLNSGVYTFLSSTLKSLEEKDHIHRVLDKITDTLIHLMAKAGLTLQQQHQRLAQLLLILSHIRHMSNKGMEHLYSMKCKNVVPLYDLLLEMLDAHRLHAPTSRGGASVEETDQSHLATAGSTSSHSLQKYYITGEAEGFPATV

The nature of experiment [3]: qHTS assay to identify small molecule HDAC inhibitors - cell viability counter screen (AID 1259365). Further: series mostly up to about 92 µM; nearly all actives have a fitted effect of over 50% in size. Put shortly:
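Measured quantity is CellTiter-Glo luminescence from wild-type HCT-116 cells after compound incubation of 2hr at 37C, 5% CO2; reagent developed 30min at room temperature.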

Experiment [4] is described as follows: qHTS assay to identify small molecule agonists of the sonic hedgehog signaling (Shh) pathway - cell viability counter screen (AID 1259366). Further: nearly all actives have a fitted effect of over 50% in size. Further: potency means the concentration at half of the fitted maximal effect. The method in brief: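 In quantitative high-throughput format, 3T3 Gli1-Luc cells were exposed to compounds for 24hr and multiplexed for viability using CellTiter-Fluor, incubated 1hr at 37C before the fluorescence read.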

Experiment [5] can be described thus: qHTS assay to identify small molecule antagonists of the sonic hedgehog signaling (Shh) pathway - cell viability counter screen (AID 1259367). Further: nearly all actives have a fitted effect of over 55% in size. Further: potency means the concentration at half of the fitted maximal effect. The method in brief:
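NIH/3T3-derived Gli1-Luc reporter cells, 2,000/well, plated 4 hr before compound addition, then stimulated with conditioned medium for 24 hr at 37C. Viability measured in the same wells by CellTiter-Fluor fluorescence, reagent added at 23 hr for 1 hr.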

Experiment [6] in a line: qHTS assay to identify small molecule agonists of the sonic hedgehog signaling (Shh) pathway (AID 1259368; calls by dose curve; further: nearly all actives have a fitted effect of over 15% in size; further: potency means the concentration at half of the fitted maximal effect). Put shortly:
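Mouse fibroblast (NIH/3T3) reporter cells with stably integrated Gli1-Luc were treated 24 hr with compound; firefly luciferase luminescence served as the read-out.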

A short description of experiment [7]: qHTS assay to identify small molecule phospholipidosis (PLD) inducers (AID 1259344; active means well fitted curve in the direction sought with a large enough effect; an effect the other way counts as inactive or inconclusive). Put shortly: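 HepG2 cells, 900/well, treated with compound plus LipidTOX Red for 24 h at 37 C; amiodarone positive and DMSO negative controls. Fixed with paraformaldehyde/Hoechst, then high-content imaging scored LipidTOX pit count and integrated intensity per well and per cell.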

A short description of experiment [8]: qHTS assay to identify small molecule HDAC inhibitors (AID 1259364).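 Further: wild-type HCT-116 cells with endogenous class I/II HDAC activity; top concentration of the series differs between compounds; nearly all actives have a fitted effect of over 45% in size.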 Put shortly: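 Relative class I and II HDAC activity is taken from the luminogenic signal in HCT-116 cells, with compound exposure 2 hr and reagent development 30 min at room temperature.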

On to `CCCCCCCCO`, for which the Potency entry in experiment [1], in experiment [2], in experiment [3], in experiment [4], in experiment [5] and in experiment [6] was “inactive” each time.
Turning to `COc1ccccc1[N+](=O)[O-]`, the Potency entry in experiment [1], in experiment [3], in experiment [4], in experiment [5] and in experiment [6] was “inactive” each time.
With `NCCNCCNCCN`, the Potency result in experiment [1], in experiment [3], in experiment [4], in experiment [5] and in experiment [6] was “inactive” in each case. Moreover, the call in experiment [7] was inactive.
For `C=C1C[C@]23C[C@@]1(O)CC[C@H]2[C@@]12C=C[C@H](O)[C@@](C)(C(=O)O1)[C@H]2[C@@H]3C(=O)O`, the Potency entry in experiment [1], in experiment [3], in experiment [4], in experiment [5] and in experiment [6] was “inactive” throughout.
With `CC(C)c1ccc(C(C)C)cc1`, the Potency entry in experiment [1], in experiment [2], in experiment [8], in experiment [3], in experiment [4] and in experiment [5] was “inactive” in each case. The Potency entry in experiment [6] is “inactive”.
Consider `Cc1cccc(C)c1[N+](=O)[O-]`, for which the Potency result in experiment [1], in experiment [8], in experiment [3], in experiment [4] and in experiment [6] was “inactive” throughout. Moreover, the Potency entry in experiment [5] is “inactive and 48.6 µM (active)”.
On to `CCCCCCCC(=O)O`, for which the Potency entry in experiment [1], in experiment [2], in experiment [8], in experiment [3], in experiment [4] and in experiment [5] was “inactive” each time. Moreover, the Potency entry in experiment [6] was “inactive”. The outcome in experiment [7] was inactive.
With `CC(=O)OCCC(C)C`, the Potency result in experiment [1], in experiment [8], in experiment [3], in experiment [4], in experiment [5] and in experiment [6] was “inactive” throughout.
`O=C1CCCCCCCCCCC1`: the Potency result in experiment [1], in experiment [2], in experiment [8], in experiment [3], in experiment [4] and in experiment [5] was “inactive” throughout. For the same compound, the Potency result in experiment [6] was “inactive”.
Turning to `O=C(c1ccccc1)c1ccc(O)c(O)c1O`, the Potency result in experiment [1], in experiment [2], in experiment [8], in experiment [3] and in experiment [6] was “inactive” throughout.
Take `Cc1ccncc1`: the Potency entry in experiment [1], in experiment [2], in experiment [8], in experiment [3], in experiment [4] and in experiment [5] was “inactive” in each case. The Potency entry in experiment [6] was “inactive”.
In the case of `CC(C)=CCC/C(C)=C/C=O`, the Potency entry in experiment [1], in experiment [2], in experiment [8], in experiment [3], in experiment [4] and in experiment [5] was “inactive” in each case. Also, the Potency result in experiment [6] is “inactive”.
In the case of `O=C(NCC1CCCCN1)c1cc(OCC(F)(F)F)ccc1OCC(F)(F)F` (configuration not stated), the Potency result in experiment [1], in experiment [3], in experiment [4], in experiment [5] and in experiment [6] was “inactive” in each case. The call in experiment [7] was inactive.
Take `CC(=O)c1nccs1`: the Potency result in experiment [1], in experiment [2], in experiment [8], in experiment [3], in experiment [4] and in experiment [5] was “inactive” throughout. Besides, the Potency entry in experiment [6] is “inactive”.
Turning to `c1cnc2c(c1)ccc1cccnc12`, the Potency entry in experiment [1] and in experiment [3] was “inactive” throughout. In addition, the Potency is 24.6 µM (active) in experiment [4]; 13.8 µM (active) and 68.6 µM (active) and 43.3 µM (active) in experiment [5]; 3.09 µM (active) and 24.3 µM (active) and 21.7 µM (active) in experiment [6].
As to `Cc1cc(C)cc(O)c1`, the Potency entry in experiment [1], in experiment [2], in experiment [3] and in experiment [6] was “inactive” each time. Further, the Potency was 8.65 µM (active) and inactive in experiment [4]; 2.44 µM (active) and inactive in experiment [5].
Regarding `CC/C(C)=N/O`, the Potency entry in experiment [1], in experiment [8], in experiment [3], in experiment [4], in experiment [5] and in experiment [6] was “inactive” in each case.
With `COc1c2ccoc2cc2oc(=O)ccc12`, the Potency result in experiment [1], in experiment [2], in experiment [3], in experiment [4], in experiment [5] and in experiment [6] was “inactive” throughout.
Consider `CCCCCNCCCCC`, for which the Potency entry in experiment [1], in experiment [3], in experiment [4], in experiment [5] and in experiment [6] was “inactive” each time.
In the case of `O=C1C(N(CO)C(=O)NCO)N(CO)C(=O)N1CO` (configuration not stated), the Potency result in experiment [1], in experiment [2], in experiment [3], in experiment [4], in experiment [5] and in experiment [6] was “inactive” in each case.
With `C=CC(C)(C)C`, the Potency entry in experiment [1], in experiment [2], in experiment [3], in experiment [4], in experiment [5] and in experiment [6] was “inactive” each time.
Consider `O=Cc1ccc(CO)o1`, for which the Potency entry in experiment [1], in experiment [2], in experiment [8], in experiment [3], in experiment [4] and in experiment [5] was “inactive” each time. For the same compound, the Potency result in experiment [6] was “inactive”.
With `CC(CN1c2ccccc2Sc2ccccc21)N(C)C` (configuration not stated), the Potency result in experiment [1], in experiment [8], in experiment [3] and in experiment [6] was “inactive” in each case. Further, the outcome in experiment [7] was inactive. Also, the Potency was 61.8 µM (active) and 30.6 µM (active) and inactive in experiment [4]; 27.6 µM (active) and inactive in experiment [5].
As to `CC/C=C(\C(=O)N[C@@H]1C(=O)N2C(C(=O)OCOC(=O)C(C)(C)C)=C(COC(N)=O)CS[C@H]12)c1csc(N)n1`, the Potency entry in experiment [1], in experiment [2], in experiment [8], in experiment [3], in experiment [4] and in experiment [5] was “inactive” throughout. Moreover, in experiment [6], the Potency result is “inactive”. For the same compound, the compound was classed as inactive in experiment [7].
Take `O=C(O)Cc1c[nH]c2ccccc12`: the Potency result in experiment [1], in experiment [8], in experiment [3], in experiment [4], in experiment [5] and in experiment [6] was “inactive” in each case.
As to `COC(=O)CCCCC(=O)OC`, the Potency entry in experiment [1], in experiment [2], in experiment [8], in experiment [3], in experiment [4] and in experiment [5] was “inactive” each time. For the same compound, the Potency result in experiment [6] is “inactive”.
For `O=C1OC(=O)c2c(Cl)c(Cl)c(Cl)c(Cl)c21`, the Potency result in experiment [1], in experiment [3], in experiment [4], in experiment [5] and in experiment [6] was “inactive” throughout.
On to `CCN(CC)CCNC(=O)c1ccc(N)cc1`, for which the Potency result in experiment [1], in experiment [3], in experiment [4], in experiment [5] and in experiment [6] was “inactive” in each case. Further, the outcome in experiment [7] was inactive.
As for `CCOC(=O)CC(=O)OCC`, the Potency result in experiment [1], in experiment [8], in experiment [3], in experiment [4], in experiment [5] and in experiment [6] was “inactive” each time.
As to `Oc1ccc(Cc2ccccc2O)cc1`, the Potency entry in experiment [1], in experiment [2], in experiment [8], in experiment [3], in experiment [4] and in experiment [5] was “inactive” throughout. In addition, the Potency entry in experiment [6] is “inactive”.
On to `C1CCCNCC1`, for which the Potency result in experiment [1], in experiment [2], in experiment [8], in experiment [3], in experiment [4] and in experiment [5] was “inactive” in each case. Further, in experiment [6], the Potency entry is “inactive”.
As to `CC(=O)C(C)C`, the Potency entry in experiment [1], in experiment [2], in experiment [3], in experiment [4], in experiment [5] and in experiment [6] was “inactive” in each case.
As for `OC[C@H]1O[C@@H](Oc2ccc(O)cc2)[C@H](O)[C@@H](O)[C@@H]1O`, the Potency entry in experiment [1], in experiment [2], in experiment [3], in experiment [4], in experiment [5] and in experiment [6] was “inactive” in each case. For the same compound, the result in experiment [7] was inactive.
